In PubChem BioAssay AID1159580 (chemical genetic matrix, 2015):
The whole screen tested about 5,500 compounds, of which about 2,000 (36%) were called active. Roughly 18% stayed inconclusive and do not appear here. Rule as the data show it: active = normalized growth mostly below about 0.91 (no sharp cut-off); inconclusive = no clear call, values can overlap the other calls; inactive = mostly above about 0.92. This is one part of the list.

Experiment: chemical genetic growth profiling, strain panel (AID 1159580);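 also: tested at 20 µM; growth read once vehicle control cultures reached saturation at 30 °C; 1 = growth at the plate median or of vehicle wells; lower values mean less growth of the strain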
Conditions: S. cerevisiae deletion strains, growth OD

Measured: normalized growth

COc1ccc(OC)c(-c2ccn[nH]2)c1OCc1ccccc1
inactive: locus YAR019C, strain CDC15, active compounds read low 0.995 | locus YBL105C, strain PKC1, active compounds read low 0.998 | locus YBR135W, strain CKS1, active compounds read low 0.994 | locus YBR136W, strain MEC1, active compounds read low 0.987 | locus YBR160W, strain CDC28, active compounds read low 0.994 | locus YDL017W, strain CDC7, active compounds read low 0.997 | locus YDL028C, strain MPS1, active compounds read low 0.974 | locus YDL101C, strain DUN1, active compounds read low 0.979 | locus YDL108W, strain KIN28, active compounds read low 0.987 | locus YDL132W, strain cdc53, active compounds read low 0.987 | locus YDL214C, strain PRR2, active compounds read low 0.893 | locus YDR052C, strain DBF4, active compounds read low 0.989 | locus YDR054C, strain cdc34, active compounds read low 0.985 | locus YDR226W, strain ADK1, active compounds read low 0.998 | locus YDR477W, strain SNF1, active compounds read low 0.905 | locus YER123W, strain YCK3, active compounds read low 0.762 | locus YER133W, strain GLC7, active compounds read low 0.886 | locus YFL009W, strain cdc4, active compounds read low 0.998 | locus YFL029C, strain CAK1, active compounds read low 0.995 | locus YFR003C, strain YPI1, active compounds read low 0.993 | locus YFR019W, strain FAB1, active compounds read low 0.832 | locus YFR028C, strain CDC14, active compounds read low 0.993 | locus YGR040W, strain KSS1, active compounds read low 0.874 | locus YGR052W, strain FMP48, active compounds read low 0.948 | locus YGR092W, strain DBF2, active compounds read low 0.864 | locus YHR030C, strain SLT2, active compounds read low 0.986 | locus YHR079C, strain IRE1, active compounds read low 0.999 | locus YHR082C, strain KSP1, active compounds read low 0.974 | locus YHR205W, strain SCH9, active compounds read low 0.97 | locus YIL147C, strain SLN1, active compounds read low 0.97 | locus YJL095W, strain BCK1, active compounds read low 0.953 | locus YJL128C, strain PBS2, active compounds read low 0.981 | locus YJL157C, strain FAR1, active compounds read low 0.887 | locus YJR016C, strain ILV3, active compounds read low 1 | locus YJR066W, strain TOR1 (second series), active compounds read low 0.808 | locus YJR066W, strain TOR1, active compounds read low 0.96 | locus YKL048C, strain ELM1, active compounds read low 0.948 | locus YKL067W, strain YNK1, active compounds read low 0.907 | locus YKL101W, strain HSL1, active compounds read low 0.926 | locus YKL193C, strain SDS22, active compounds read low 0.989 | locus YKL203C, strain TOR2, active compounds read low 0.953 | locus YLR113W, strain HOG1, active compounds read low 1.01 | locus YLR133W, strain CKI1, active compounds read low 0.924 | locus YLR403W, strain SFP1, active compounds read low 0.883 | locus YML070W, strain DAK1, active compounds read low 0.877 | locus YMR001C, strain CDC5, active compounds read low 0.993 | locus YMR205C, strain PFK2 (second series), active compounds read low 0.908 | locus YMR277W, strain FCP1, active compounds read low 0.993 | locus YNL006W, strain LST8, active compounds read low 0.985 | locus YNL020C, strain ARK1, active compounds read low 0.903 | locus YNL161W, strain CBK1, active compounds read low 0.995 | locus YNL183C, strain NPR1, active compounds read low 0.969 | locus YNL207W, strain RIO2, active compounds read low 0.997 | locus YNL222W, strain SSU72, active compounds read low 1 | locus YNL307C, strain MCK1 (second series), active compounds read low 0.922 | locus YOL078W, strain AVO1, active compounds read low 0.994 | locus YOL136C, strain PFK27, active compounds read low 0.908 | locus YOR061W, strain CKA2, active compounds read low 0.871 | locus YOR119C, strain RIO1, active compounds read low 0.936 | locus YOR231W, strain MKK1, active compounds read low 0.992 | locus YOR329C, strain SCD5, active compounds read low 0.999 | locus YPL031C, strain PHO85, active compounds read low 0.87 | locus YPL153C, strain RAD53, active compounds read low 0.869 | locus YPL204W, strain HRR25, active compounds read low 0.892 | locus YPL209C, strain IPL1, active compounds read low 0.994 | locus YPL256C, strain CLN2, active compounds read low 1.02 | locus YPR025C, strain CCL1, active compounds read low 0.994 | locus YPR106W, strain ISR1, active compounds read low 1 | locus YPR111W, strain DBF20, active compounds read low 0.999 | strain NNK1, active compounds read low 0.994 | strain TSCII, active compounds read low 0.992
